# Fh CTSL1 inh = counter-screen for PFM18AAP inhibitors: inhibitors of F. hepatica cathepsin L1. recombinant F. hepatica cathepsin L1, Z-Leu-Arg-MCA fluorescence. inhibition, % at 5.96 µM. actives 0.49% (n = 300,000). AID 1906;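 active = inhibition above the mean of all tested compounds plus 3 SD, set per screening campaign, cut at about 17% in these data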;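 note: 0% = plate median of test compound wells and 100% = 1 µM Z-Phe-Ala-diazomethylketone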
# Rpn11 block = Rpn11 (human) deubiquitinase inhibition; human 26S proteasome, Ub4-pepOG fluorescence polarization; 20S core pre-blocked with epoxomicin; actives 0.59% (n = 360,000); O00487; inhibition, % at 20 µM; AID 588493;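 active = inhibition at 20 µM, scaled to each plate's controls, above about 33%, limit read from the data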
# HNF4A DNA FP = change in binding of human HNF4 alpha to DNA; P41235; HNF4a-FITC DNA binding, fluorescence polarization, 1 h; activity change, % at 10 µM; actives 0.3% (n = 360,000); AID 1224865; in the data active = activity change above about 30%, passing the limit was not always enough
# NRP1-CendR mod = modulators of CendR peptide binding to human neuropilin-1. O14786. FAM-RPARPAR peptide binding to NRP-1, fluorescence polarization. inhibition, % at 25 µM. actives 0.85% (n = 360,000);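 active = inhibition or corrected inhibition above about 18%, plus a signal ratio from 0.5 to 1.5, limit read from the data, passing the limit was not always enough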
# Target sequence (O14786 whole entry, looked up): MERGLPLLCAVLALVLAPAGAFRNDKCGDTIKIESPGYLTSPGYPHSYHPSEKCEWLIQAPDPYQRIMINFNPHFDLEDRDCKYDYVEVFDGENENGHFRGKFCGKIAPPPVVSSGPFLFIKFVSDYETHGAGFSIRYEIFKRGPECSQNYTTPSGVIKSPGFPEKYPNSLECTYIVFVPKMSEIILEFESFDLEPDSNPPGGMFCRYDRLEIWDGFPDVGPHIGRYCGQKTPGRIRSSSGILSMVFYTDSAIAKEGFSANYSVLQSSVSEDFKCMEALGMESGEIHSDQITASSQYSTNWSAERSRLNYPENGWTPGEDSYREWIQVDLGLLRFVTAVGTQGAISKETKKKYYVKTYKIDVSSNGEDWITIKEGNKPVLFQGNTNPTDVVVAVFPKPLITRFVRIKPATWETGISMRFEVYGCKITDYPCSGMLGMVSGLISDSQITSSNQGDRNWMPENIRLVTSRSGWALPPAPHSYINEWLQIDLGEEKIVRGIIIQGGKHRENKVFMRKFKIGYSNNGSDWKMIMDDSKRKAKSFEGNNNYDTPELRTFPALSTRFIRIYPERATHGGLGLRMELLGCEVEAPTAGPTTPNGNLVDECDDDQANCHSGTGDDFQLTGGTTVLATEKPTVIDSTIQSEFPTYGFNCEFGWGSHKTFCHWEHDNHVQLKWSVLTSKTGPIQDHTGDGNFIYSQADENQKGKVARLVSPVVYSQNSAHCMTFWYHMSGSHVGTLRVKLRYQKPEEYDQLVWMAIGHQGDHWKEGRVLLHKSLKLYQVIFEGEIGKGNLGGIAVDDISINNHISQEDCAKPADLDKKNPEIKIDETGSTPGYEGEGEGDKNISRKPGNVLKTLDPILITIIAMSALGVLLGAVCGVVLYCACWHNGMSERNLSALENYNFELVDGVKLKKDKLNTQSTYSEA
# PHOSPHO1 inh = blocks human PHOSPHO1 phosphatase activity. recombinant PHOSPHO1, absorbance phosphatase assay. Q8TCT1. actives 1.1% (n = 290,000). inhibition, % at 13.3 µM; in the data active = inhibition above about 60%
# TPT1 inhibitor = C. albicans TPT1 enzyme inhibition; inhibition, % at 5 µM; actives 0.81% (n = 300,000); AID 1962; recombinant caTPT1, FP RNA substrate dephosphorylation;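 active = inhibition above the mean of all tested compounds plus 3 SD, set per screening campaign, cut at about 24% in these data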;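 note: plate controls were DMSO alone for no effect and ferristatin control at 100 nM for full effect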
# * marks the source's active call; other numbers are inactive results; . = no result shown. Sampled rows, rich in hits. Any-hit rate of the full collection: about 3.3%.
SMILES,Fh CTSL1 inh,Rpn11 block,HNF4A DNA FP,NRP1-CendR mod,PHOSPHO1 inh,TPT1 inhibitor
CCOC(=O)C1CCCN(C(=O)c2ccc(-c3ccc([N+](=O)[O-])cc3)o2)C1 (centres undefined),0,1,-1,-5,.,5
O=C(CNC(=O)c1cccc(F)c1)OCC(=O)N1CCCc2ccccc21,20*,-8,-2,-8,16,-2
CCCn1nnc(NC(=S)NC(=O)CC)n1,0,4,2,8,60*,1
CCOC(=O)c1sc(NC(=O)CSc2nc(C)cc(-c3ccccc3)n2)c(C#N)c1C,-2,1,0,-3,88*,2
O=C1C(Cl)=C(N2CCCCCC2)C(=O)N1c1ccc(Cl)cc1,11,13,11,-8,14,5
CN1C(=O)c2ccccc2NC(=O)[C@]12O[C@@H]2c1cccc(O)c1,-2,-20,-8,-60,22,24*
CCN1C(=O)[C@H]2[C@@H](c3ccc(C)cc3)N3C(=O)N(c4ccccc4)C(=O)[C@@]3(CC)[C@H]2C1=O,1,-2,-5,-1,-2,-1
O=C(O)CCSc1nc2ccc(Br)cc2[nH]1,3,-4,-3,12,66*,-1
C/C(=N\NC(=O)CCC(=O)Nc1ccc(C)c(C)c1)c1cccs1,1,5,0,0,37,1
O=C(CC1C(=O)NCCN1C(=O)Nc1ccccc1)Nc1cccc(C(F)(F)F)c1 (centres undefined),-1,4,-3,44*,-17,-1
CCOc1ccc(-c2nnc(SCc3nc4ccccc4[nH]3)n2N)cc1,-1,0,3,-2,76*,1
O=C(CCCN1C(=O)/C(=C/c2cccs2)SC1=S)Nc1ccc(O)c(C(=O)O)c1,.,.,.,.,40,.
COC(=O)Cc1cc(=O)oc2cc(OC)ccc12,1,1,2,3,14,0
CC(=O)Nc1c(Cl)cc2c(c1Cl)Cc1cc(C#N)ccc1-2,.,-5,0,4,.,.
COc1ccc(NC(=O)CC2(CC(=O)O)CCCC2)cc1,3,3,-1,-4,33,-1
COc1ccc(CCNC(=O)Oc2ccccc2)cc1OC,18*,6,2,8,16,2
O=C(C[C@H]1C/C=C\C[C@H](Cc2ccc(F)cc2)C(=O)O[C@@H](c2ccccc2)CNC1=O)NCCO,.,-8,1,22*,.,.
CCOC(=O)c1c(NC(=O)CCS(=O)(=O)c2ccccc2)sc2c1CC(C)(C)NC2(C)C,39*,7,3,11,13,2
CC(C)C(=O)N(c1cc2sc(=O)oc2c2ccccc12)S(=O)(=O)c1cccs1,5,-3,-3,-3,92*,3
CCOC(=O)c1cc(-c2ccc3c(c2)OCCO3)n[nH]1,3,-1,-5,-4,47,-1
Cc1cc(C)nc(/N=C2\NC(=O)CC(C(=O)O)N2c2ccc(Oc3ccccc3)cc2)n1 (centres undefined),37*,0,0,-4,-10,1
CCCCCC(=O)N(Cc1ccccc1)c1c(N)n(CCOC)c(=O)[nH]c1=O,0,2,-2,10,10,-4
Oc1ccc(C(c2nnnn2C2CCCC2)N2CCc3ccccc3C2)cc1 (centres undefined),4,0,0,-4,84*,0
CC(C)NC(=O)CN(C)S(=O)(=O)c1ccc(F)cc1,-1,-2,-5,14,1,-6
Cc1cccc(OCC(=O)Nc2ccc3c4c(cccc24)CC3)c1C,2,0,3,-7,-24,1
SMILES,Fh CTSL1 inh,Rpn11 block,HNF4A DNA FP,NRP1-CendR mod,PHOSPHO1 inh,TPT1 inhibitor
O=C(Cn1c(=O)c2c(ncn2C2CCCC2)n(Cc2ccccc2)c1=O)N1CCc2ccccc21,2,0,-1,29*,-42,0
COc1cc(OC)c2ccc(=O)oc2c1C(CCN1CCCCC1)c1ccc(N(C)C)cc1 (centres undefined),-2,6,0,18*,40,4
COC(=O)c1c(-c2ccsc2)sc2ccc(-c3cc(OC)c(OC)c(OC)c3)cc12,.,4,-1,9,.,.
CCN(CC)CCn1c(=S)[nH]c2cc(Cl)ccc2c1=O,3,1,1,4,94*,-4
CCOc1ccc(NC(=S)/C(=C(\[O-])c2ccc(C)c([N+](=O)[O-])c2)[n+]2ccccc2)cc1,2,1,2,5,93*,0
Cc1ccc2cc(COC(=O)c3ccncc3)c(=O)[nH]c2c1,-2,4,2,-4,86*,-3
Cc1cc(C)c(NC(=S)N2CCN(c3ccc([N+](=O)[O-])cn3)CC2)cc1C,7,-19,-1,-10,14,2
